In the supplement of paper PMC13380429:

Test system: Vero E6 infected with SARS-CoV-2
Assay: inhibition of SARS-CoV-2 cytopathic effect; higher = more antiviral protection, active = above 15
Conditions: 48 h

Measured: inhibition of SARS-CoV-2 cytopathic effect

Cc1c(C(N)=O)cc([N+](=O)[O-])cc1[N+](=O)[O-] [dinitolmide]
inactive: 1 nM -1.43% | 8.33 nM 2.03% | 100 nM 1.29% | 833.33 nM -2.22% | 10000 nM -3.59%

CN1C(C(=O)Nc2ccccn2)=C(O)c2sc(Cl)cc2S1(=O)=O [lornoxicam]
inactive: 1 nM -2.9% | 8.33 nM -0.66% | 100 nM -1.36% | 833.33 nM 0.9% | 10000 nM -0.69%

CNC(=O)c1cc(COc2nnc(Nc3ccc(Cl)cc3)c3ccoc23)ccn1 [telatinib]
inactive: 1 nM 0.06% | 8.33 nM 2.23% | 100 nM -1.3% | 833.33 nM 0.04% | 10000 nM 0.53%

CC(C)=CCC/C(C)=C/CC/C(C)=C/CC[C@]1(C)CCc2cc(O)cc(C)c2O1 [delta-tocotrienol]
inactive: 1 nM 0.39% | 8.33 nM -1.44% | 100 nM 2.83% | 833.33 nM 7.95% | 10000 nM 2.88%

Oc1ncnc2[nH]ncc12 [allopurinol]
inactive: 1 nM -15.3% | 8.33 nM -12.3% | 100 nM -11.2% | 833.33 nM -10.9% | 10000 nM -7.04%

O=c1c(O)c(-c2cc(O)c(O)c(O)c2)oc2cc(O)cc(O)c12 [myricetin]
inactive: 1 nM -0.44% | 8.33 nM 0.2% | 100 nM 3.15% | 833.33 nM 5.8% | 10000 nM 0.05%

CCOc1ccc(/C=C2\NCCc3cc(OCC)c(OCC)cc32)cc1OCC [drotaverine]
inactive: 1 nM 1.53% | 8.33 nM 2.33% | 100 nM -0.04% | 833.33 nM 2.62% | 10000 nM 0.78%

O=C(c1ccc(/C=C/c2n[nH]c3ccccc23)cc1)N1CCNCC1
inactive: 1 nM 0.11% | 8.33 nM 1.26% | 100 nM 0.85% | 833.33 nM 0.22% | 10000 nM -1.99%

N[C@H](C(=O)O)c1cc(O)no1 [ibotenic-acid]
inactive: 1 nM 2.28% | 8.33 nM 1.34% | 100 nM 0.56% | 833.33 nM -0.13% | 10000 nM -0.16%

CN1[C@@H]2CC[C@H]1C[C@@H](OC(c1ccccc1)c1ccccc1)C2 [benztropine-mesylate]
inactive: 1 nM 1.74% | 8.33 nM -0.55% | 100 nM 1.26% | 833.33 nM -8.96% | 10000 nM -7.74%

CN[C@@H]1[C@@H](O[C@H]2O[C@H](CO)[C@@H](N)[C@H](O)[C@H]2O)O[C@H]2C[C@@H](N)[C@@H](O[C@H]3[C@H](O)[C@@H](O)[C@H](N)C[C@@H]3N)O[C@@H]2[C@@H]1O [apramycin]
inactive: 1 nM -4.27% | 8.33 nM -2.53% | 100 nM -2.38% | 833.33 nM 0.37% | 10000 nM 0.71%

Clc1cccc(-n2nnnc2NCc2ccccc2Oc2ccccn2)c1Cl
inactive: 1 nM 1.27% | 8.33 nM -1.76% | 100 nM -3.85% | 833.33 nM 0.18% | 10000 nM 1.67%

NCCCNCCCCNCCCN [spermine]
inactive: 1 nM 1.74% | 8.33 nM -5.72% | 100 nM -0.71% | 833.33 nM -2% | 10000 nM 2.37%

O=C1C[C@@H](c2ccc(O)cc2)Oc2cc(O)cc(O)c21 [naringenin]
inactive: 1 nM -1.9% | 8.33 nM 0.02% | 100 nM -0.05% | 833.33 nM 0.5% | 10000 nM 0.31%

Cc1cc(Oc2ccc3nc(COc4ccc(CC5SC(=O)NC5=O)cc4)n(C)c3c2)cc(C)c1N (stereo not given) [efatutazone]
inactive: 1 nM -0.56% | 8.33 nM 2.28% | 100 nM 0.7% | 833.33 nM 0.08% | 10000 nM -0.83%

CC[C@]1(O)C[C@@H]2CN(CCc3c([nH]c4ccccc34)[C@@](C(=O)OC)(c3cc4c(cc3OC)N(C)[C@H]3[C@@](O)(C(=O)OC)[C@H](OC(C)=O)[C@]5(CC)C=CCN6CC[C@]43[C@@H]65)C2)C1 [Vinblastine (sulfate)]
inactive: 1 nM -0.48% | 8.33 nM 1.74% | 100 nM -0.03% | 833.33 nM 0.75% | 10000 nM -0.15%

CC(=O)O[C@]1(C(C)=O)CC[C@H]2[C@@H]3C=C(Cl)C4=CC(=O)CC[C@]4(C)[C@H]3CC[C@@]21C [chlormadinone-acetate]
inactive: 1 nM -13.3% | 8.33 nM -12.7% | 100 nM -10.2% | 833.33 nM -13.4% | 10000 nM -13%
